# Results from paper PMC7862700, “An all-to-all approach to the identification of sequence-specific readers for epigenetic DNA modifications on cytosine”.
# Assays:
# Assay in all cases: DAPPL (digital affinity profiling via proximity ligation, sequencing); 10 mM Tris-HCl pH 7.5, 50 mM NaCl, 1 mM DTT, 4% glycerol, room temperature, 30 min; GST-TFs on glutathione beads, 16-mer random dsDNA library, 0.1% formaldehyde crosslink after washing; high values mean tight binding
# Details in all cases: protein: recombinant; tags: N-terminal GST; dsDNA, one strand shown
# [1] = target: T1, FLI1 (Homo sapiens, UniProt Q01543 1-452)
# T1 sequence: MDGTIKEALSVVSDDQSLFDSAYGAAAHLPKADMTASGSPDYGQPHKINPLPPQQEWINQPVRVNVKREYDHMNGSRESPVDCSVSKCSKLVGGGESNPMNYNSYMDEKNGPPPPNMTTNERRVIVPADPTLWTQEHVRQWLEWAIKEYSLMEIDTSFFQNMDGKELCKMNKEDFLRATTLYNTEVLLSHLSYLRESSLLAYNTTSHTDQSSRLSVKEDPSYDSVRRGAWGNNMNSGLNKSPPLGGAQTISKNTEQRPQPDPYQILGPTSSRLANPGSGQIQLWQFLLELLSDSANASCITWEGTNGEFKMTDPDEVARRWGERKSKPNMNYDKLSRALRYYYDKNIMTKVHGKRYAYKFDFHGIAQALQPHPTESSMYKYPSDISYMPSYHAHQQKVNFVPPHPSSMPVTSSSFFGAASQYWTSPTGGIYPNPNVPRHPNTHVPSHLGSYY
# Summary of the method: (§1)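 GST fusions of human transcription factors were expressed in yeast and captured with glutathione beads. Once given DNA barcodes and pooled alongside a tag-only sample, they were incubated for 30 min at room temperature with 200 nmole of a random double-stranded 16-mer DNA library in Tris/NaCl/DTT/glycerol buffer, then washed, crosslinked (0.1% formaldehyde), proximity-ligated, PCR-amplified and sequenced on an Illumina NextSeq500. The binding signal of each hexamer is its read frequency for a factor divided by its frequency for the tag-only sample.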
# [2] = target: T2, ELK1 (Homo sapiens, UniProt P19419 1-428)
# T2 sequence: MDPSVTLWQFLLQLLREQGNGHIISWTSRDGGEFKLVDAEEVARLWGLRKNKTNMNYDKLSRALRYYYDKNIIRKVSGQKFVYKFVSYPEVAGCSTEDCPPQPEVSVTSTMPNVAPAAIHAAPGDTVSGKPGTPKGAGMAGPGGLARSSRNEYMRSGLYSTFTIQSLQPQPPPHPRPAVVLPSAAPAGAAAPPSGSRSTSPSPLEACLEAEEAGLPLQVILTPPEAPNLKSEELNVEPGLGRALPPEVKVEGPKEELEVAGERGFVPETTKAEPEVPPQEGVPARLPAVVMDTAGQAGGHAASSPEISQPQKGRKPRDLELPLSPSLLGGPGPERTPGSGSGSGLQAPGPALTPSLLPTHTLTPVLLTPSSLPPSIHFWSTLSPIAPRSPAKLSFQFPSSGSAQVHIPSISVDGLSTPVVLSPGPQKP
# Summary of the method: as §1
# [3] = target: T3, GABPA (Homo sapiens, UniProt Q06546 1-454)
# T3 sequence: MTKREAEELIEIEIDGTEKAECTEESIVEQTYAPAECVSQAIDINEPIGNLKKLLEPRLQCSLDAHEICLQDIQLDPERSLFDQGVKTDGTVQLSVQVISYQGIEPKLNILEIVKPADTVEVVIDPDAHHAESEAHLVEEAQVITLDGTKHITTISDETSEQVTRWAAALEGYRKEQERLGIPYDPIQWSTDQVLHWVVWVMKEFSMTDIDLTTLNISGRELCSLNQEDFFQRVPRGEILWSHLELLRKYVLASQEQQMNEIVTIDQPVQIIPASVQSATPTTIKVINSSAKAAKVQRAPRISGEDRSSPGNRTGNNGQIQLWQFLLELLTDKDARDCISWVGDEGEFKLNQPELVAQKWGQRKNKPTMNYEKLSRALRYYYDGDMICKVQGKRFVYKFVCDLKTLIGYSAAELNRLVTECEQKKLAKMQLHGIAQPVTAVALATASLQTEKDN
# Summary of the method: as §1
# [4] = target: T4, ERG (Homo sapiens, UniProt P11308 1-479)
# T4 sequence: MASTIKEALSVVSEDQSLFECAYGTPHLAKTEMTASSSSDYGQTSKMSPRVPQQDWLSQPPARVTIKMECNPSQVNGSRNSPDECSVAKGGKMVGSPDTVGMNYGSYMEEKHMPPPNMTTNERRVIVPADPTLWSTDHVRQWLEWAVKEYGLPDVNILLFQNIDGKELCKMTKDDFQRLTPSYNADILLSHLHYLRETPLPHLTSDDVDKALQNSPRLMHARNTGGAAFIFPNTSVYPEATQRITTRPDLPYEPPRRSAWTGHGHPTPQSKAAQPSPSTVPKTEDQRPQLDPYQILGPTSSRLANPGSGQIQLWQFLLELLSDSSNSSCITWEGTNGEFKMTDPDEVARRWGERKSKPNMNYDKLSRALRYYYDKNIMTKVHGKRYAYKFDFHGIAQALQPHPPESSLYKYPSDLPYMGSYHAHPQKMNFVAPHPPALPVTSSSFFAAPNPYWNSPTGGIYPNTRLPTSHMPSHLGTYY
# Summary of the method: as §1
# [5] = target: ELF1 (Homo sapiens, UniProt P32519 1-619)
# Sequence of ELF1 (P32519 whole entry): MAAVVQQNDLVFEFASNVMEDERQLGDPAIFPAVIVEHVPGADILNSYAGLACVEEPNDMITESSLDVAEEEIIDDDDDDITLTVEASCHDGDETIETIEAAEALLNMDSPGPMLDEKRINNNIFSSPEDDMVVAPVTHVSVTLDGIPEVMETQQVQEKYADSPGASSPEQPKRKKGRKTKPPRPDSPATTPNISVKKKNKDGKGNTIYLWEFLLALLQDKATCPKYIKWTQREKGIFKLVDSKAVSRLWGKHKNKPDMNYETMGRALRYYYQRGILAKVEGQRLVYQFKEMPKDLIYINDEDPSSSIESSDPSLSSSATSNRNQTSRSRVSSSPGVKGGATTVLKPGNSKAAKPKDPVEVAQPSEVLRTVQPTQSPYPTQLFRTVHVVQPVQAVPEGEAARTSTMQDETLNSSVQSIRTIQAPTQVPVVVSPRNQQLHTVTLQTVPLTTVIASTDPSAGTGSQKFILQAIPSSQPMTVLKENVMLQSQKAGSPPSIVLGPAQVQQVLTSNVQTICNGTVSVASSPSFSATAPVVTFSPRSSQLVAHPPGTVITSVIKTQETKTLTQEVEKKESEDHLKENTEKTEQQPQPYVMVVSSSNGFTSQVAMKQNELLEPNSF
# Summary of the method: as §1
# [6] = target: T5, EHF (Homo sapiens, UniProt Q9NZC4 1-300)
# T5 sequence: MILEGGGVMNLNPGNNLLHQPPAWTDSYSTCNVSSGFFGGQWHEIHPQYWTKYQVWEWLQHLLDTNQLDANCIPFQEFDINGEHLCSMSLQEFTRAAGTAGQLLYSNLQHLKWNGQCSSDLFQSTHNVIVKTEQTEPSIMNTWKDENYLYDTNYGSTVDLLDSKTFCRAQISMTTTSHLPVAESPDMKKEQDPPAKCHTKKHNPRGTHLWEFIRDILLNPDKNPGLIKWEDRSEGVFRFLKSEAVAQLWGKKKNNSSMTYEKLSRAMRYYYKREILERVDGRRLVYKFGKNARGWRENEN
# Summary of the method: as §1
# [7] = target: SPI1 (Homo sapiens, UniProt P17947 1-270)
# Summary of the method: as §1
# [8] = target: SPIB (Homo sapiens, UniProt Q01892 1-262)
# Sequence of SPIB (Q01892 whole entry): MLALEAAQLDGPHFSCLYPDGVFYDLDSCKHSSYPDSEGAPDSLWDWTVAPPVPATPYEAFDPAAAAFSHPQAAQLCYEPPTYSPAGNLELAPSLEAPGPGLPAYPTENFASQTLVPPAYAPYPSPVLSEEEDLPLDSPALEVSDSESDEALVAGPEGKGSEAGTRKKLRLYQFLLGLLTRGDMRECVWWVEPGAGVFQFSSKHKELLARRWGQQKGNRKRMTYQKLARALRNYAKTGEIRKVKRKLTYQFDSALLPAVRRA
# Summary of the method: as §1
# [9] = target: T6, ELK3 (Homo sapiens, UniProt P41970 1-407)
# T6 sequence: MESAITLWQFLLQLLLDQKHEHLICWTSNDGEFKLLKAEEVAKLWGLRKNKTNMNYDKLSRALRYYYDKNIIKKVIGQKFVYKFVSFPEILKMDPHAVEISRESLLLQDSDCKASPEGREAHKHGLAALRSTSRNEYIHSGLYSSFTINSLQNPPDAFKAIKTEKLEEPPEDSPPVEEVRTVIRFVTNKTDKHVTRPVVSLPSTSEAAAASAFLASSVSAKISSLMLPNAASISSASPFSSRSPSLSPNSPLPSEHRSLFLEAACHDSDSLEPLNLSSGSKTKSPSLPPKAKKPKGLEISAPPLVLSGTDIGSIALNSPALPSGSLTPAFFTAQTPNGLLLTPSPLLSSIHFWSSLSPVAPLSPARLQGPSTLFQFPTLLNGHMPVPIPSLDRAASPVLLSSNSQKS
# Summary of the method: as §1
Sequence,binding signal [1],binding signal [2],binding signal [3],binding signal [4],binding signal [5],binding signal [6],binding signal [7],binding signal [8],binding signal [9]
CTCCCG,"1.61 fold enrichment (6-mer frequency, TF over GST control)","1.56 fold enrichment (6-mer frequency, TF over GST control)","1.62 fold enrichment (6-mer frequency, TF over GST control)","1.54 fold enrichment (6-mer frequency, TF over GST control)","1.57 fold enrichment (6-mer frequency, TF over GST control)","1.75 fold enrichment (6-mer frequency, TF over GST control)","1.45 fold enrichment (6-mer frequency, TF over GST control)","1.62 fold enrichment (6-mer frequency, TF over GST control)","1.58 fold enrichment (6-mer frequency, TF over GST control)"
TTGCGA,"1.19 fold enrichment (6-mer frequency, TF over GST control)","1.08 fold enrichment (6-mer frequency, TF over GST control)","1.1 fold enrichment (6-mer frequency, TF over GST control)","1.17 fold enrichment (6-mer frequency, TF over GST control)","1.16 fold enrichment (6-mer frequency, TF over GST control)","1.13 fold enrichment (6-mer frequency, TF over GST control)","1.17 fold enrichment (6-mer frequency, TF over GST control)","1.23 fold enrichment (6-mer frequency, TF over GST control)","1.21 fold enrichment (6-mer frequency, TF over GST control)"
CTACCT,"1.37 fold enrichment (6-mer frequency, TF over GST control)","1.46 fold enrichment (6-mer frequency, TF over GST control)","1.35 fold enrichment (6-mer frequency, TF over GST control)","1.43 fold enrichment (6-mer frequency, TF over GST control)","1.35 fold enrichment (6-mer frequency, TF over GST control)","1.46 fold enrichment (6-mer frequency, TF over GST control)","1.45 fold enrichment (6-mer frequency, TF over GST control)","1.4 fold enrichment (6-mer frequency, TF over GST control)","1.44 fold enrichment (6-mer frequency, TF over GST control)"
AATACG,"1.11 fold enrichment (6-mer frequency, TF over GST control)","1.19 fold enrichment (6-mer frequency, TF over GST control)","1.24 fold enrichment (6-mer frequency, TF over GST control)","1.22 fold enrichment (6-mer frequency, TF over GST control)","1.12 fold enrichment (6-mer frequency, TF over GST control)","1.18 fold enrichment (6-mer frequency, TF over GST control)","1.32 fold enrichment (6-mer frequency, TF over GST control)","1.25 fold enrichment (6-mer frequency, TF over GST control)","1.26 fold enrichment (6-mer frequency, TF over GST control)"
ACTTCT,"1.49 fold enrichment (6-mer frequency, TF over GST control)","1.53 fold enrichment (6-mer frequency, TF over GST control)","1.5 fold enrichment (6-mer frequency, TF over GST control)","1.43 fold enrichment (6-mer frequency, TF over GST control)","1.52 fold enrichment (6-mer frequency, TF over GST control)","1.56 fold enrichment (6-mer frequency, TF over GST control)","1.62 fold enrichment (6-mer frequency, TF over GST control)","1.45 fold enrichment (6-mer frequency, TF over GST control)","1.48 fold enrichment (6-mer frequency, TF over GST control)"
GCCTAA,"1.22 fold enrichment (6-mer frequency, TF over GST control)","1.17 fold enrichment (6-mer frequency, TF over GST control)","1.14 fold enrichment (6-mer frequency, TF over GST control)","1.24 fold enrichment (6-mer frequency, TF over GST control)","1.22 fold enrichment (6-mer frequency, TF over GST control)","1.28 fold enrichment (6-mer frequency, TF over GST control)","1.11 fold enrichment (6-mer frequency, TF over GST control)","1.23 fold enrichment (6-mer frequency, TF over GST control)","1.19 fold enrichment (6-mer frequency, TF over GST control)"
ATCTTA,"1.15 fold enrichment (6-mer frequency, TF over GST control)","1.07 fold enrichment (6-mer frequency, TF over GST control)","1.1 fold enrichment (6-mer frequency, TF over GST control)","1.09 fold enrichment (6-mer frequency, TF over GST control)","1.15 fold enrichment (6-mer frequency, TF over GST control)","1.04 fold enrichment (6-mer frequency, TF over GST control)","1.01 fold enrichment (6-mer frequency, TF over GST control)","1.03 fold enrichment (6-mer frequency, TF over GST control)","1.11 fold enrichment (6-mer frequency, TF over GST control)"
